From PubChem BioAssay (Tox21) come the findings set out here.

A number with no mark means an inactive call. Records with an inconclusive call do not appear. Calls of active or inactive are those of the source. Unless noted, calls follow the shape of the dose curve; as a rule, active = well fitted curve in the direction sought with a large enough effect in the repeat runs; inconclusive = weak or mixed curves; inactive = no such curve, though single readings can be large; an effect the other way counts as inactive or inconclusive.

Assay [1] is described as follows: qHTS assay to identify small molecule agonists of the androgen receptor (AR) signaling pathway in the presence of an antagonist - cell viability counter screen (AID 1259379). Also: nearly all actives have a fitted effect of over 25% in size. Also: potency is read from the fitted curve at half-maximal effect.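 As to activity change, negative = cytotoxicity: MDA-kb2 human breast cancer cells carrying an MMTV luciferase reporter; series mostly up to about 92 µM.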 The essentials:
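MDA-kb2 viability measured by CellTiter-Fluor fluorescence in the same wells as the luciferase signal; nilutamide 3.0uM final; 15-point compound titration; 16 hr at 37C.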
Background: qHTS replaces the single test concentration by a dilution series.

A short description of assay [2]: qHTS assay to identify small molecule agonists of the estrogen receptor beta (ER-beta) signaling pathway - cell viability counter screen (AID 1259380). Also: nearly all actives have a fitted effect of over 30% in size. Also: potency is read from the fitted curve at half-maximal effect. The essentials:
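Measured: luminescence from CellTiter-Glo after 30 min at room temperature, added to wells already read for the LiveBLAzer FRET reporter (2 hr substrate); ER-beta-UAS-bla HEK293T cells had 16 hr compound treatment at 37C, 5% CO2.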

Assay [3] in a line: qHTS assay to identify small molecule agonists or antagonists of the thyroid stimulating hormone receptor (TSHR) signaling pathway - wild type cell line counter screen (AID 1259384; calls by dose curve). The essentials:
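Wild-type HEK293 cells were plated 18 h at 37 C/5% CO2, pin-dosed with compound plus Ro20-1724 medium, held 30 min at room temperature, then given cAMP-d2 and anti-cAMP-cryptate; fluorescence was read after 1 h. Fifteen concentrations, triplicate.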

For assay [4], the target named is Thyrotropin receptor (Homo sapiens) (UniProt P16473). Briefly: qHTS assay to identify small molecule antagonists of the thyroid stimulating hormone receptor (TSHR) signaling pathway (AID 1259385; calls by dose curve; also: nearly all actives have a fitted effect of over 20% in size; also: potency is read from the fitted curve at half-maximal effect). Summed up:
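TSHR-HEK293 cells were plated and held 18 h at 37C/5% CO2, then given compound plus Ro20-1724 and stimulated with TSH at 1.5 ng/mL final. After 30 min at room temperature, cAMP was detected with cAMP-d2/anti-cAMP-cryptate (1 h) by fluorescence.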

Assay [5] is described as follows: qHTS assay to identify small molecule agonists of the estrogen receptor alpha (ER-alpha) signaling pathway in the presence of an antagonist - cell viability counter screen (AID 1259386).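 Also: cells exposed to compounds for 22 h at 37 °C before the viability read; nearly all actives have a fitted effect of over 30% in size.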 Also: potency is read from the fitted curve at half-maximal effect. As to activity change, negative = cytotoxicity: series mostly up to about 92 µM. The essentials:
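The test measures whether compounds kill ER-alpha reporter cells (VM7Luc4E2) under antagonist co-treatment (ICI-182,780, 10.0nM). Fluorescence from CellTiter-Fluor is read after a 22hr exposure.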

The target of assay [6] is Progesterone receptor (Homo sapiens) (UniProt P06401). Description: qHTS assay to identify small molecule agonists of the progesterone receptor (PR) signaling pathway (AID 1346784; calls by dose curve; also: nearly all actives have a fitted effect of over 30% in size; also: potency is read from the fitted curve at half-maximal effect). Summed up:
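Fluorescence from LiveBLAzer B/G FRET substrate cleavage (2 hr, RT) reported PR activation in PR-UAS-bla HEK 293T cells treated 16 hr at 37C/5% CO2 with compounds; medium contained 2% charcoal-stripped FBS.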

For assay [7] the target is unchanged. Description: qHTS assay to identify small molecule antagonists of the progesterone receptor (PR) signaling pathway (AID 1346795; active = well fitted inhibition curve with a large enough effect in the signal ratio in the repeat runs, not every such curve was filed as active; the % refers to the signal ratio; also: potency is read from the fitted curve at half-maximal effect). Summed up:
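Fluorescence intensity measured 2 hr after adding beta-lactamase FRET substrate to PR-UAS-bla HEK293T cells that had been co-treated 16 hr with compound and 1 nM R5020 (final concentration) in 2% charcoal-stripped FBS.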

In assay [8] the target is Thyrotropin-releasing hormone receptor (Homo sapiens) (UniProt P34981). Briefly: qHTS assay to identify small molecule antagonists of the thyrotropin-releasing hormone receptor (TRHR) signaling pathway (AID 1346877; active = well fitted inhibition curve with a large enough effect in the repeat runs, not every such curve was filed as active; also: series mostly up to about 51 µM). Summed up: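 Overnight-plated (18 h, 37 °C) HEK293 cells expressing TRHR were dye-loaded 2 h, treated with compound, then stimulated with TRH at 1 nM final. Fluorescence intensity was captured every second for 3 min.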

Assay [9] shares this target. Briefly: qHTS assay to identify small molecule agonists of the thyrotropin-releasing hormone receptor (TRHR) signaling pathway (AID 1346891; calls by dose curve;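 also: HEK293 cells expressing TRHR with calcium dye readout; series mostly up to about 58 µM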). The essentials: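 Compounds were tested as agonists at 15 concentrations, in triplicate, on TRHR-Hek293 cells; calcium-sensitive dye fluorescence was recorded for 3 min following addition.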
Assay [10] in a line: qHTS assay to identify small molecule antagonists of the estrogen receptor beta (ER-beta) signaling pathway - cell viability counter screen (AID 1259382). Also: nearly all actives have a fitted effect of over 55% in size. Also: potency is read from the fitted curve at half-maximal effect. As to activity change, negative = cytotoxicity: series mostly up to about 92 µM. The essentials:
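Readout: luminescence, CellTiter-Glo, same wells as bla assay. System: ER-beta-UAS-bla GripTite HEK293T, 2% charcoal-stripped FBS. Exposure: compounds plus 1nM 17-beta-estradiol, 16 hr, 37C.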

Assay [11] addresses Estrogen receptor (Homo sapiens) (UniProt P03372). Briefly: qHTS assay to identify small molecule agonists of the estrogen receptor alpha (ER-alpha) signaling pathway in the presence of an antagonist (AID 1259383; calls by dose curve; also: top concentration of the series differs between compounds; nearly all actives have a fitted effect of over 15% in size). The essentials: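 Quantitative HTS confirmation: compounds titrated at 15 concentrations onto estrogen-deprived VM7Luc4E2 cells carrying a four-ERE luciferase construct, with ICI-182,780 present at 10.0nM final. Signal is luminescence after 22hr exposure.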

The nature of assay [12]: qHTS assay to identify small molecule antagonists of the progesterone receptor (PR) signaling pathway - cell viability counter screen (AID 1346798). Also: series mostly up to about 92 µM; nearly all actives have a fitted effect of over 50% in size. The essentials: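 CellTiter-Glo luminescence; PR-UAS-bla HEK293T, 3,000 cells/well; compound + R5020, 16 hr, 37C/5% CO2; 30 min RT before read.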
Assay [13] is described as follows: qHTS assay to identify small molecule antagonists of the TGF-beta/Smad signaling pathway - cell viability counter screen (AID 1346824). Also: nearly all actives have a fitted effect of over 50% in size. The essentials: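 SBE-bla HEK 293T cells were plated overnight at 37 C, then given compounds in DMSO plus TGF-beta1 (added as 0.25 ng/mL solution) for 5 hr. After the bla read, CellTiter-Glo was added to the same wells and luminescence read after 30 min at room temperature.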

Assay [14] is described as follows: qHTS assay to identify small molecule agonists of the TGF-beta/Smad signaling pathway - cell viability counter screen (AID 1346829). Also: top concentration of the series differs between compounds; nearly all actives have a fitted effect of over 45% in size. Summed up:
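SBE-bla HEK 293T cells plated overnight, compound exposure 5 hr at 37 C. Viability read in the same wells by CellTiter-Glo luminescence after 30 min at room temperature, following the beta-lactamase read.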

Assay [15] in a line: qHTS assay to identify small molecule agonists of the TGF-beta/Smad signaling pathway (AID 1346859; active = well fitted activation curve with a large enough effect in the signal ratio in the repeat runs, not every such curve was filed as active; the % refers to the signal ratio; also: series mostly up to about 77 µM). Summed up: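 After overnight seeding, SBE-bla HEK 293T cells are dosed with compounds in DMSO and kept 5 hr at 37 C, 5% CO2. LiveBLAzer-type FRET substrate is then applied for 2 hr at room temperature.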
The target of assay [16] is Estrogen receptor beta (Homo sapiens) (UniProt Q92731). Description: qHTS assay to identify small molecule agonists of the estrogen receptor beta (ER-beta) signaling pathway (AID 1259377; active = well fitted activation curve with a large enough effect in the signal ratio in the repeat runs, not every such curve was filed as active; the % refers to the signal ratio). The essentials:
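qHTS in ER-beta-UAS-bla HEK293T cells: 6 hr settling, then 16 hr compound at 37C, then LiveBLAzer substrate 2 h at RT before fluorescence reading.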

Assay [17] has the same target. Briefly: qHTS assay to identify small molecule antagonists of the estrogen receptor beta (ER-beta) signaling pathway (AID 1259378; active = well fitted inhibition curve with a large enough effect in the signal ratio in the repeat runs, not every such curve was filed as active; the % refers to the signal ratio). Summed up:
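ER-beta-UAS-bla HEK293T (GripTite) cells in 2% charcoal-stripped FBS medium were preincubated 6 hr at 37C, dosed with compound, then stimulated with 1 nM E2 (final) for 16 hr; beta-lactamase reporter read by B/G FRET fluorescence after 2 hr substrate loading.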

The nature of assay [18]: qHTS assay to identify small molecule agonists of the progesterone receptor (PR) signaling pathway - cell viability counter screen (AID 1346799; calls by dose curve; also: nearly all actives have a fitted effect of over 45% in size). Summed up: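 In parallel with the beta-lactamase readout, cytotoxicity toward PR-UAS-bla HEK293T cells was measured by CellTiter-Glo luminescence following 16 hr compound incubation in 2% charcoal-stripped FBS medium.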
The target in assay [19] is Androgen receptor (Homo sapiens) (UniProt P10275). Description: qHTS assay to identify small molecule agonists of the androgen receptor (AR) signaling pathway in the presence of an antagonist (AID 1259381; calls by dose curve; also: nearly all actives have a fitted effect of over 15% in size). The essentials: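 Luminescent ONE-Glo read, 30min at room temperature, follows 16hr compound exposure (15 concentrations) of MDA-kb2 cells at 37C, 0% CO2, with nilutamide added at 3.0uM final.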
% is scaled to controls: 0 for no effect and ±100 for the full control effect.

Chain of Estrogen receptor beta (Homo sapiens) (Q92731 whole entry, looked up): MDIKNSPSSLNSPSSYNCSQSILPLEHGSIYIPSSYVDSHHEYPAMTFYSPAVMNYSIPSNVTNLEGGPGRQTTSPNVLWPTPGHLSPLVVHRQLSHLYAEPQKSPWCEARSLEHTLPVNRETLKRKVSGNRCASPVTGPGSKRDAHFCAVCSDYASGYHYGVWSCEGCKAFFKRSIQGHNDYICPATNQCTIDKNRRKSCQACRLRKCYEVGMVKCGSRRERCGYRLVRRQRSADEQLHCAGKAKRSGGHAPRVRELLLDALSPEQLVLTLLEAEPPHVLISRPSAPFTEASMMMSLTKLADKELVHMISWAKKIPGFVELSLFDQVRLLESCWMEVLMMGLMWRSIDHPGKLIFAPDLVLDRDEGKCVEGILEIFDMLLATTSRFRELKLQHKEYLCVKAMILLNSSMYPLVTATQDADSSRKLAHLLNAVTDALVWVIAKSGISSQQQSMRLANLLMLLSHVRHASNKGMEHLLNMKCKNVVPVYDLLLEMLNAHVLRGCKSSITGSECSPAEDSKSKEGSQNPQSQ
Chain of Thyrotropin-releasing hormone receptor (Homo sapiens) (P34981 whole entry, looked up): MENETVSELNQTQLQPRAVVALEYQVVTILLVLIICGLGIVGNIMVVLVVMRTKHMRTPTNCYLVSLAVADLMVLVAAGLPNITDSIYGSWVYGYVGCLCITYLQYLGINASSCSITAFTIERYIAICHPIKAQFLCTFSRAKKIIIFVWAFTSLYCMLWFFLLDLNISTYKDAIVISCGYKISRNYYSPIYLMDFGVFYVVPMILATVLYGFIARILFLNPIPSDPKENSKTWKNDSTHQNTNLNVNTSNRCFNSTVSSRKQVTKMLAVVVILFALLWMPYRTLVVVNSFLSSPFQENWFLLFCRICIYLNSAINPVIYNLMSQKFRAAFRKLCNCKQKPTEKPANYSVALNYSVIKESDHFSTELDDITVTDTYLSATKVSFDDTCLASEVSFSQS
Chain of Estrogen receptor (Homo sapiens) (P03372 whole entry, looked up): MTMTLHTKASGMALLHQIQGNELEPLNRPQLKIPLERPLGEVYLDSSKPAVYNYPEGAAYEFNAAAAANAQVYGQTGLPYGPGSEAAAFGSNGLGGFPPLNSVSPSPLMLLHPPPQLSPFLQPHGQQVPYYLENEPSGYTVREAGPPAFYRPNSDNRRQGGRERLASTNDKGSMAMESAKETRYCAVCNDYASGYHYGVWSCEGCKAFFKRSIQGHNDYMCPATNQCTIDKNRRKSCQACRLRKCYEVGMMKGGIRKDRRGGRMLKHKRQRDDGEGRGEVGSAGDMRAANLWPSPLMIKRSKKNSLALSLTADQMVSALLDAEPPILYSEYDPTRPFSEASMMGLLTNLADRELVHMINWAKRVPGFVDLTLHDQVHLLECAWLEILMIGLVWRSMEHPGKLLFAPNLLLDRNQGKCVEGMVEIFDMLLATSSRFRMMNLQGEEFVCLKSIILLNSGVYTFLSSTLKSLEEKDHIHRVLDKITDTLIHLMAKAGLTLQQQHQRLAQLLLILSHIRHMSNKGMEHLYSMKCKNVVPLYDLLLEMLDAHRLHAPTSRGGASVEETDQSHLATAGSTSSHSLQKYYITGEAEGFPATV
Chain of Progesterone receptor (Homo sapiens) (P06401 whole entry, looked up): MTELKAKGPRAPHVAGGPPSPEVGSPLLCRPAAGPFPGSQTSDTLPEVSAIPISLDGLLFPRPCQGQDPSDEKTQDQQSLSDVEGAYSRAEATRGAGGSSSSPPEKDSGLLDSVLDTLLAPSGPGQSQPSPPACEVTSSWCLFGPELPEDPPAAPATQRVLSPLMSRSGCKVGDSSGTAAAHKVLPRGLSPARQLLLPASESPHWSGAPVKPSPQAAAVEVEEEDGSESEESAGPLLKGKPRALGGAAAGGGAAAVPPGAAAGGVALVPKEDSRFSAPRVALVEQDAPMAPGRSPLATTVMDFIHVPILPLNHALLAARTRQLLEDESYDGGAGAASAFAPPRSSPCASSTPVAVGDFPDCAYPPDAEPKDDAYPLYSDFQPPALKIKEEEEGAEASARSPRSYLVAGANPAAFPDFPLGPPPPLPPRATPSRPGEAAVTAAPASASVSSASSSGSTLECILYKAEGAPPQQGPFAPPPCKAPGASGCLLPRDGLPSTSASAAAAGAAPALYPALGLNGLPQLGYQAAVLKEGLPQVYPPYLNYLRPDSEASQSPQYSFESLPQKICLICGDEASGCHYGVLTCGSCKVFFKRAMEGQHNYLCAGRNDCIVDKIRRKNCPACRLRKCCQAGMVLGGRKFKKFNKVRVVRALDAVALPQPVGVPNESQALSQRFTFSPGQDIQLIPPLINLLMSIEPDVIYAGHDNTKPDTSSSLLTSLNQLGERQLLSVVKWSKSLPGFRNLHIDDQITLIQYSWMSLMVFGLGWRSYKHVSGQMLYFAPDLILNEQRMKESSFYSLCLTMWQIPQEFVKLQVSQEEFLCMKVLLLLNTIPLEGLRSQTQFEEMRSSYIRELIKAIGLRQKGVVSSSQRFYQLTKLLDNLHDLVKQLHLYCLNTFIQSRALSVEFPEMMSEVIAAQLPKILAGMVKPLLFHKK
Chain of Thyrotropin receptor (Homo sapiens) (P16473 whole entry, looked up): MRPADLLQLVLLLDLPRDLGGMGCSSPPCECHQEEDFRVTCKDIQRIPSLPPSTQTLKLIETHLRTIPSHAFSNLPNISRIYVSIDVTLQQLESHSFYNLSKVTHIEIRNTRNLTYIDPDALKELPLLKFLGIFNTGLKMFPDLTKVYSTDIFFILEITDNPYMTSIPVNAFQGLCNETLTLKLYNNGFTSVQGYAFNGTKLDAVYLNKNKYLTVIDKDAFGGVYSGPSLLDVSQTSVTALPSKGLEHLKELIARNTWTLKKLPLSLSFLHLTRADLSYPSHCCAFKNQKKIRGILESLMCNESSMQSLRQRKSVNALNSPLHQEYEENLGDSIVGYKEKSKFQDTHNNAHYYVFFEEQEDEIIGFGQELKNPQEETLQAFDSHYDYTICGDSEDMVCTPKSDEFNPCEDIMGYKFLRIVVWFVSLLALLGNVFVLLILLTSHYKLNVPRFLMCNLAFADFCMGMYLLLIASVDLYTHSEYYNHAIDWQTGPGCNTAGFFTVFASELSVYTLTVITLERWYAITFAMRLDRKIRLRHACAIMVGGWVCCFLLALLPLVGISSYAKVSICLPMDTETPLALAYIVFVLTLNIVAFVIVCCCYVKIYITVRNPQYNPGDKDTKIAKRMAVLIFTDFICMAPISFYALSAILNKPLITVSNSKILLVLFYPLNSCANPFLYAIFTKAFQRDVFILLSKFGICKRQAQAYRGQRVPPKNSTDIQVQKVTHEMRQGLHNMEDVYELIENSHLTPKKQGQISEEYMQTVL
Chain of Androgen receptor (Homo sapiens) (P10275 whole entry, looked up): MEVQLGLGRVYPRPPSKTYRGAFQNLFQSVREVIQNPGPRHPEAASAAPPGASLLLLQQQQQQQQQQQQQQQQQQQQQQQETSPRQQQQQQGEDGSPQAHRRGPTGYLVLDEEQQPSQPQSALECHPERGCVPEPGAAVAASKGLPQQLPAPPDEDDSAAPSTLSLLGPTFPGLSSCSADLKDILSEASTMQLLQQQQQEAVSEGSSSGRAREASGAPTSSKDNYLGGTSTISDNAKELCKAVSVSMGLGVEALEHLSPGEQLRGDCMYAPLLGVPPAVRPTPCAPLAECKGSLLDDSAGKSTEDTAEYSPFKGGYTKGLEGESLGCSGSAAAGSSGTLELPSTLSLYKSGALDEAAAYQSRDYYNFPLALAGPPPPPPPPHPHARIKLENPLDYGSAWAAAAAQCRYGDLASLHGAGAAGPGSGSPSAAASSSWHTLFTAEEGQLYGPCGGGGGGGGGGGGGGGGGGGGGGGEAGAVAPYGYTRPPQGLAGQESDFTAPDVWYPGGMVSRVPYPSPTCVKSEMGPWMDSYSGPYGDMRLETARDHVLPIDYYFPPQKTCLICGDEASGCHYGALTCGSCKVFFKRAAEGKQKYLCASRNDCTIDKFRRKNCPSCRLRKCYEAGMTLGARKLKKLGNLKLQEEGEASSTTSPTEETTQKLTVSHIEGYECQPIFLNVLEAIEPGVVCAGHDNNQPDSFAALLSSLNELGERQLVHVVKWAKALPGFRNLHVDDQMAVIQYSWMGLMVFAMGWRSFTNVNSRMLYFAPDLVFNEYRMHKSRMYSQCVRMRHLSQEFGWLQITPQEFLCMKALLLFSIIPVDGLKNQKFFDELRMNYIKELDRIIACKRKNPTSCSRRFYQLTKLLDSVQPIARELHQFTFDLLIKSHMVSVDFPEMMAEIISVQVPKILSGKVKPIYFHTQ

Regarding `O=C(O)c1cccc(-c2noc(-c3ccccc3F)n2)c1`, the Potency entry in [1], in assay [4], in [5], in [6], in assay [7] and in assay [9] was “inactive” each time. Further, the Potency in assay [2] was 26.6 µM (active). Besides, the compound was called inactive in assay [3] and in assay [8].

On to `O=C(/C=C/c1ccc(O)c(O)c1)O[C@@H]1C[C@@](OC(=O)/C=C/c2ccc(O)c(O)c2)(C(=O)O)C[C@@H](O)[C@@H]1O`, for which the Potency entry in assay [1], in assay [2], in [10], in assay [11], in assay [5] and in assay [6] was “inactive” each time. Besides, the Potency result in [7], in assay [12], in assay [13], in assay [14], in [15] and in [9] was “inactive” throughout. In addition, the compound was classed as inactive in assay [3] and in assay [8].

`Cc1cc(=O)c2c(O)c3c(O)cc(=O)c4c3c3c(cc(O)c1c23)C(C)(C)C=4O`: the activation is -11.3% [at 19 µM] in assay [16], -2.51% [at 19 µM] in [6] and 12.7% [at 11.8 µM] in assay [9]. In addition, the Potency in assay [1] is 1.46 µM (active). Moreover, the activity change, negative = cytotoxicity in assay [5] was -17.3% [at 19 µM].

As to `CC(=O)N/N=C/c1ccc([N+](=O)[O-])o1`, the Potency entry in assay [17], in [1], in [2], in [10], in assay [11] and in assay [4] was “inactive” throughout. Further, the Potency entry in [5], in [6], in [7], in [12], in assay [18] and in assay [13] was “inactive” throughout. The Potency result in [14], in assay [15] and in assay [9] was “inactive” each time. The compound was called inactive in assay [3] and in assay [8].

`CN(C)CCC=C1c2ccccc2C=Cc2ccccc21`: the Potency in assay [2] is 26.6 µM (active); in assay [10], 29.8 µM (active); in assay [4], 29.8 µM (active). In addition, the Potency result in assay [11], in [5], in assay [6], in assay [13], in assay [14] and in assay [15] was “inactive” throughout. Further, the Potency entry in assay [9] is “inactive”. The compound was called inactive in [3] and in [8].

With `COC(=O)[C@H]1[C@H]2C[C@@H]3c4[nH]c5cc(OC)ccc5c4CCN3C[C@H]2C[C@@H](OC(=O)/C=C/c2ccc(O)c(OC)c2)[C@@H]1OC`, the Potency entry in [16], in [19], in assay [11], in assay [4], in [5] and in assay [6] was “inactive” each time. In addition, the Potency entry in [7], in assay [13], in [14] and in assay [9] was “inactive” each time. For the same compound, the Potency in [2] is 8.41 µM (active). The compound was classed as inactive in assay [3] and in [8].

For `CCCCCCCCCCC(=O)O`, the Potency entry in assay [16], in assay [1], in [10], in assay [11], in assay [4] and in [5] was “inactive” each time. The Potency entry in assay [6], in [7], in assay [12], in assay [18], in assay [13] and in assay [15] was “inactive” in each case. Also, in [9], the Potency entry is “inactive”. Moreover, in assay [8], the compound was called inactive.

Take `O=c1c(O)c(-c2ccc(O)cc2)oc2cc(O)cc(O)c12`: the Potency result in [1], in assay [10], in [4], in [6], in assay [13] and in assay [14] was “inactive” in each case. Besides, the compound was called inactive in assay [3]. Also, the Potency in [7] was 5.19 µM (active).

`CCOC(=O)c1ccc(OCCN2C[C@H](O)[C@@H](O)[C@H](O)[C@H]2CO)cc1`: the Potency entry in [1], in assay [2], in assay [10], in assay [11], in [4] and in assay [5] was “inactive” each time. Also, the Potency entry in [6], in [7], in [12], in [18], in [13] and in assay [14] was “inactive” each time. For the same compound, the Potency entry in assay [15] and in [9] was “inactive” in each case. Further, the outcome in [8] was inactive.

With `C(=C\c1ccccc1)/c1ccccc1`, the Potency result in assay [1], in assay [2], in assay [10], in assay [11], in assay [4] and in [5] was “inactive” in each case. For the same compound, the Potency result in [6], in assay [7], in assay [12], in assay [18], in assay [13] and in [14] was “inactive” in each case. For the same compound, the Potency result in assay [15] and in assay [9] was “inactive” each time. Also, the compound was called inactive in assay [3] and in [8].

With `CN1C(=O)c2ccccc2C1=O`, the Potency result in assay [1], in [2], in [10], in assay [4], in assay [5] and in assay [13] was “inactive” in each case. Further, the Potency result in assay [14], in assay [15] and in assay [9] was “inactive” throughout. In addition, in [6], the Potency was 1.09 µM (active). Besides, in [8], the compound was classed as inactive.

Take `Cc1ccco1`: the Potency entry in [1], in assay [2], in assay [10], in assay [11], in [4] and in [5] was “inactive” each time. Moreover, the Potency entry in assay [6], in assay [12], in [18], in assay [13], in assay [14] and in assay [15] was “inactive” in each case. For the same compound, the Potency entry in [9] is “inactive”. In [3], the result was inactive.

As to `Nc1nc2ccc([N+](=O)[O-])cc2s1`, the outcome in [3] and in assay [8] was inactive. Also, in assay [5], the Potency was 54.5 µM (active). Also, the Potency result in assay [13], in assay [15] and in [9] was “inactive” each time.
